# High-throughput results: PubChem BioAssay, National Center for Advancing Translational Sciences (NCATS)
# This is a sample that favours compounds with a hit; in the whole collection about 1.6% have one here.
# Peg3 imprint: induces erasure of genomic imprints in mouse ES cells | actives 0.02% (n = 110,000) | mouse ES Peg3-LacZ reporter, beta-gal luminescence, 40 h | Potency, µM (series often up to 60.7 µM), without a hit: top-dose activity change, positive = activation, hits mostly activators
#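 Imprint erasure is scored as LacZ activity from the silenced maternal Peg3 allele in feeder-free female ES cells cultured 40 h with LIF. Luminescence is normalized to in-plate negative controls and fitted to the Hill equation.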
# IkB signaling: suppresses IkB signaling in ABC-DLBCL reporter cells; ABC-DLBCL IkBa-CBG/CBR dual luciferase ratio, 4 h; response scale: scaled: untreated 0%, proteasome inhibitor 100%; Potency, µM (doses to about 57.1 µM), for the others: top-dose IkBa stabilization activation; actives 0.04% (n = 110,000); active = well fitted curve in the direction sought with a large enough effect in the signal ratio, not every such curve was filed as active; inconclusive = small, poorly fitted or top-dose-only effect, or a change in a side signal; the % refers to the signal ratio;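 also: the direction sought is a rising ratio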
#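 In this assay, an IκBα–CBG68 fusion accumulates when IKK-driven degradation is blocked; native CBR normalizes for cell number. OCI-Ly3 cells were treated 4 h with compound and doxycycline, then green and red light read after Chroma-Glo addition.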
# p53ts 39C kill: kills p53ts cells at the nonpermissive temperature. Potency, µM (top dose mostly 46.1 µM), for inactives: at the highest dose activity change, negative = cell killing, actives largely listed as cytotoxic. actives 1.5% (n = 130,000). AID 902. H1299-p53A138V viability at 39C, ATP luminescence, 24 h; also: % is scaled to controls: 0 for no effect and ±100 for the full control effect; nearly all actives have a fitted effect of over 55% in size
# p53ts 32C tox: kills p53ts cells at the permissive temperature | AID 924 | Potency, µM (highest dose often 46.1 µM), for inactives: at the top dose activity change, negative = cytotoxicity, most hits filed as cytotoxic | H1299-p53A138V at 32C, ATP luminescence viability, 24 h | actives 0.93% (n = 130,000);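 also: 0% = DMSO and -100% = full killing by reference compound; nearly all actives have a fitted effect of over 55% in size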
#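 H1299-p53 A138V cells (temperature-sensitive p53) exposed 24 h to up to 46 uM compound at 32C, where p53 is wild-type in conformation. Viability read as ATP luminescence and normalised to DMSO and 100 uM tamoxifen. AC50 fitted with the Hill equation.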
# * hit, by the source's call; u = inconclusive; x = no result shown; [ ] = dose if it differs, or a comment. Unless noted, calls follow the shape of the dose curve; as a rule, active = well fitted curve in the direction sought with a large enough effect; inconclusive = small, poorly fitted or top-dose-only effect, or another doubt; inactive = no such curve, though single readings can be large; an effect the other way counts as inactive or inconclusive. Potency is read from the fitted curve at half-maximal effect.
SMILES,Peg3 imprint,IkB signaling,p53ts 39C kill,p53ts 32C tox
[Cu].[O-]/N=C1/C(=[OH+])Nc2ccccc21.[O-]Nc1c(O)[nH]c2ccccc12,x,0%[11.4 µM],-3%[9.22 µM],-4%[9.22 µM]
CC(C)(C)C(=O)Nc1ccc(-c2nc3ccc(NC(=O)C(C)(C)C)cc3[nH]2)cc1,-13%[10.9 µM],-6%,u,7.9µM*
O=C(NCc1cccnc1)C(=O)NCC(c1cccnc1)N1CCN(c2ccc(F)cc2)CC1 (configuration not stated),-8%[10.9 µM],u,u,37%
Cc1ccc(C(=O)[C@@H]2[C@@H]3[C@@H](C(=O)[C@@H]4OC[C@H]3O4)[C@@H]3C=Cc4ccccc4N23)cc1,x,3%[11.4 µM],x,x
CCCOc1cccc(C(=O)Nc2cccc(NC(=O)c3ccc(Cl)cc3Cl)c2)c1,4%[10.9 µM],u,1%,0%
CCS(=O)(=O)c1ncc(Cl)c(C(=O)NCc2ccc(OC)cc2)n1,-27%[10.9 µM],u,u,u
CC(=O)c1ccc(NC(=O)c2cc(-c3ccc4c(c3)OCO4)on2)cc1,7%[10.9 µM],4%,20%,8%
Cc1nc2c(-c3ccccc3)c(C)nn2c(N)c1-c1ccccc1,x,x,u,11µM*
CCN1c2ccccc2NC2C1C(C(C)=O)C(=O)N2c1ccc(Cl)cc1 (configuration not stated),3%,u,20µM*,u
COc1ccc2cc(-c3nc4ccc(C(=O)O)cc4[nH]3)c(=O)oc2c1,-91%[10.9 µM],u,2.5µM*,1.6µM*
COc1cccc2sc(N3CCN(c4nc5ccccc5s4)CC3)nc12,-4%,0%,4%,-5%
CCNc1ncc2nc(-c3ccc(OC)cc3)c(=O)n(CCOC)c2n1,2%,0%[11.4 µM],-4%,0%
COc1cc(Cl)c(C)cc1Nc1c2c(nc3ccccc13)CCC2,-19%[10.9 µM],u,2µM*,u
Cc1oc(-c2ccc(Cl)cc2)nc1CSc1nc2ncccc2[nH]1,x,x,x,9%
Nc1ncnc2c1nc(Sc1ccc(Cl)cc1)n2[C@H]1O[C@@H]2COP(=O)(O)O[C@H]2[C@@H]1O,-7%,x,x,x
CCOc1ccc2nc(N3CCCC(C(=O)NCCCN4CCOCC4)C3)sc2c1 (configuration not stated),-19%,2%,-29%,10µM*
O=C(Nc1ccc(F)cc1)c1csc2c1CCCCC2,-7%[10.9 µM],0%,u,16µM*
COc1ccc2[nH]c(=O)c(CN(C3CCCCC3)C(c3nnnn3Cc3ccco3)C(C)C)cc2c1 (configuration not stated),x,7.9µM*,u,20%
Cc1ccc(CNC(=O)c2nc(S(=O)(=O)Cc3ccc(C)cc3)ncc2Cl)cc1,-8%[10.9 µM],-2%,13µM*,16µM*
O=c1cc(-c2ccccc2)oc2c1ccc1ccccc12,-14%,0%[11.4 µM],32µM*,-7%
COC(=O)c1ccc(CSc2nnc(N)s2)cc1,-32%,0%,-12%,-8%
Cc1c(Cl)cccc1-c1ccc(C(=O)Nc2ccc3oc(-c4cccnc4)nc3c2)o1,-30%[10.9 µM],8%,30%,-10%
CC(=O)OCC1OC(C#Cc2ccc(Br)cc2)C=CC1OC(C)=O (configuration not stated),x,x,1%[9.22 µM],1%[9.22 µM]
Cc1oc2ccc(O)c(CN(C)Cc3ccccc3)c2c1C(=O)Nc1cccc(C(F)(F)F)c1,-8%[10.9 µM],u,20µM*,14µM*
CCCCCn1c(=N)n(CC(O)COc2cccc(C)c2)c2ccccc21 (configuration not stated),-16%[10.9 µM],u,10µM*,u
SMILES,Peg3 imprint,IkB signaling,p53ts 39C kill,p53ts 32C tox
CCOc1ccc(/C=C/c2nc3ccccc3n2S(=O)(=O)c2cccc(Cl)c2)cc1,23%[10.9 µM],u,10µM*,13µM*
c1cncc(-c2nccc(NCc3cccs3)n2)c1,u,3%[11.4 µM],-14%,-2%
Cc1cccc(OCCCCn2c(C3CC(=O)N(c4ccc(C)cc4C)C3)nc3ccccc32)c1 (configuration not stated),-10%[10.9 µM],-2%,25µM*,u
O=C(N/N=C/c1ccc(O)cc1O)c1cc(-c2ccccc2)n[nH]1,x,x,10µM*,-16%
O=c1cc(-c2cccc(O)c2O)oc2ccccc12,-62%,0%[11.4 µM],10µM*,u
COc1ccc(OC2C=CC(c3ccccc3)OC2CO)c(C(C)(C)C)c1 (configuration not stated),x,x,-4%[9.22 µM],-5%[9.22 µM]
CCOc1ccc(NC(=O)c2ccccc2OC)cc1,-40%,-1%,4µM*,13µM*
COc1ccc(Cn2ccn(Cc3cccc(Cl)c3)c(=O)c2=O)cc1,-5%[10.9 µM],2%,u,-13%
CC(C)C(=O)Nc1ccc2c(c1)nc1n2CCSC1,-10%,-2%,-7%,-18%
Cc1ccc(C[C@H](Cc2nc3ccccc3[nH]2)c2nc3ccccc3[nH]2)cc1,x,2%[11.4 µM],x,x
O=c1c(-c2cccs2)nc2cnc(N3CCNCC3)nc2n1-c1ccccc1,x,0%[11.4 µM],-17%,-22%
CCCc1oc2ccc(NS(=O)(=O)c3ccc(OC)cc3)cc2c1C(=O)OCC,-23%[10.9 µM],u,u,-2%
NCCCCNS(=O)(=O)c1ccc2c(Cl)cccc2c1,-25%,u,-24%,0%
O=C(N/N=C/c1ccccn1)c1cc(-c2ccc3ccccc3c2)n[nH]1,x,x,-22%,x
Cc1ccc(Nc2nc3nonc3nc2Nc2cccc(C(F)(F)F)c2)cc1Cl,-30%[10.9 µM],u,10µM*,13µM*
CCc1ccc(C(=O)c2cn(CC(=O)Nc3cc(OC)cc(OC)c3)c3ccc(CC)cc3c2=O)cc1,-20%[10.9 µM],u,13µM*,-5%
O[C@@H](COc1cccc2ccccc12)CN1CCOCC1,-2%[10.9 µM],0%[11.4 µM],-4%[9.22 µM],5%[9.22 µM]
O=C(N[C@@H](Cc1ccccc1)C(=O)CCl)OCc1ccccc1,-30%,u,3.2µM*,4µM*
O=C(O)[C@@H]1[C@@H](C(=O)O)[C@@]23CCCC2=C2CC[C@@]3(C(=O)O)[C@@]3(C(=O)O)C[C@@]213,-8%[10.9 µM],x,x,x
CCN(CCCNC(=O)c1cc2cc3ccc(OC)cc3nc2s1)c1cccc(C)c1,1%[10.9 µM],u,13µM*,u
Cc1cc(C)c2ccc(N)nc2c1O,-26%,5µM*,u,-22%
COC(=O)/C=C/C1c2ccccc2C(OC)C1C (configuration not stated),x,x,4%[9.22 µM],4%[9.22 µM]
O=C(CN1C(=O)c2ccccc2C1=O)N1CCN(c2ccccn2)CC1,6%,2%,2%,6%
O=C(Nc1ccc2c(c1)nc1n2CCSC1)c1ccccc1,-74%,u,6.3µM*,3.2µM*
COc1ccc(C(=O)c2c[nH]c3ccccc23)cc1,-26%,0%,10µM*,7.9µM*
Cc1ccn2cc(C(=O)Nc3ccc4c(c3)OCCO4)nc2c1,-32%,u,13µM*,13µM*
Cc1c(Cl)cccc1NC(=O)c1cc(-c2ccc(O)cc2)on1,-17%,u,-6%,13%
O=C(Nc1ccc(Cl)cn1)c1cc2ccccc2o1,-60%,u,u,13µM*
O=C(Nc1ccc(CN2CCOCC2)cc1)c1cc2ccccc2o1,-3%,u,10µM*,10µM*
